Reference: ChEMBL document CHEMBL1157539, “Thousands of chemical starting points for antimalarial lead identification” (Nature, 2010)

Key:
Assay type in all cases: functional
[1] = test system: Plasmodium falciparum; assay: GSK_TCMDC: Inhibition of Plasmodium falciparum 3D7 in whole red blood cells, using parasite LDH activity as an index of growth. Test compounds present at 2uM
[2] = test system: Plasmodium falciparum; assay: GSK_TCMDC: Inhibition of Plasmodium falciparum Dd2 in whole red blood cells, using parasite LDH activity as an index of growth. Test compounds present at 2uM
[3] = test system: HepG2; assay: GSK_TCMDC: Percent inhibition of human HepG2 cell line. Test compounds present at 10uM.

| SMILES | Inhibition [1] | Inhibition [2] | Inhibition [3] |
| --- | --- | --- | --- |
| O=C(NC1CCN(CCC[C@]2(c3ccc(Cl)c(Cl)c3)CCCN(C(=O)c3ccccc3)C2)CC1)c1ccc(Cl)cc1 | 95% | 4% | 56% |
| O=c1ccc(CNc2nc(NCCc3ccccc3)nc3cc(Cl)ccc23)c[nH]1 | 95% | 78% | 21% |
| CC(C)c1sc(N2CCN(C)CC2)nc1C(=O)Nc1cccc2c1CCCC2.O=C(O)C(F)(F)F | 98% | 50% | 3% |
| CCCC(=O)c1cnc2c(OCCCc3c[nH]cn3)cccc2c1Nc1c(C)cccc1C | 98% | 14% | 20% |
| CCOc1c(OC)ccc2c1CCN(CCN1CCC(NC(=O)c3ccc(-c4cccc(C(F)(F)F)c4C(F)(F)F)cc3)CC1)C2 | 100% | 57% | 30% |
| CCN(CCCN1CCCCC1)c1cc(C)nc(Nc2ccc(OC)cc2)n1.O=C(O)C(F)(F)F | 100% | 24% | 23% |
| O=C(Nc1ccc(OC2CCN(Cc3ccco3)CC2)c(Cl)c1)c1ccc2ncccc2c1.O=C(O)C(F)(F)F | 97% | 40% | 0% |
| O=C(c1cc(C(=O)Nc2ccccc2)c(=O)n(-c2ccccc2)c1)c1cc(Cl)ccc1O | 100% | 95% | 9% |
| Cc1cc(NCCC(=O)NCCOc2ccccc2)nc(NCc2ccccc2C)n1.O=C(O)C(F)(F)F | 92% | 29% | 17% |
| O=C(CC(=O)Nc1cc(Cl)cc(Cl)c1)Nc1cc(Cl)cc(Cl)c1 | 95% | 96% | 0% |
